Giardia FBPA inh – blocks Giardia fructose-bisphosphate aldolase activity | A8B2U2 | purified Giardia FBPA | Potency, µM (highest dose often 59.6 µM), actives largely listed as inhibitors | actives 0.71% (n = 290,000); also: nearly all actives have a fitted effect of over 55% in size
Target sequence (A8B2U2 whole entry, looked up): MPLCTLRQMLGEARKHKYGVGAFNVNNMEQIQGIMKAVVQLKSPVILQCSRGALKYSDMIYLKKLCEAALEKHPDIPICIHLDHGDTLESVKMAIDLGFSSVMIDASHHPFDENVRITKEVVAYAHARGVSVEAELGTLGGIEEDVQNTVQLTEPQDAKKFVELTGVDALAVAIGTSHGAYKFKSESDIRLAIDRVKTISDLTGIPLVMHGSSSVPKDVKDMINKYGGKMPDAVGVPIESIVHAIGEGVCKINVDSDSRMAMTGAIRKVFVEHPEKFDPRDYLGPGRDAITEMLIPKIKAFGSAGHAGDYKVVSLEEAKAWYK
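Giardia FBPA (40 nM reagent) was preincubated 10 min at RT with compound (up to 57.5 uM final), then substrate plus GAPDH/TPI/NAD/arsenate coupling system with diaphorase/resazurin was added; resorufin fluorescence (525/598 nm) was read after 20 min.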
Marburg entry inh – Marburg virus entry inhibition. Marburg virus pseudotyped entry inhibition, cell reporter. Potency, µM (top dose mostly 37.8 µM), most hits filed as inhibitors. actives 1.8% (n = 300,000). AID 540276; calls by dose curve; tested in HEK293 cells
HCMV inh – inhibitors of human cytomegalovirus. HFF cells, HCMV-luciferase reporter, 72 h; stronger effect = lower value. activity change, negative = inhibition, % at 57.5 µM. actives 4.5% (n = 410,000); in the data active = activity change below about -60%; inconclusive = no clear call, values can overlap the other calls; inactive = above about -39%
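Cell-based, HFFs, 1000 cells/well, 16 h 37C; cpds in DMSO + HCMV-luc, MOI 1 PFU/cell; 72 h 37C; OneGlo luminescence after 5 min RT; norm. to buffer vs Salinomycin 10uM.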
Lassa entry inh – blocks Lassa virus binding to or entry into cells; Lassa virus pseudotype entry inhibition, cell reporter; actives 1.2% (n = 300,000); Potency, µM (doses to about 37.9 µM), usual class: inhibitors; AID 540256; calls by dose curve; tested in HEK293 cells; also: nearly all actives have a fitted effect of over 50% in size
FMDV antiviral – foot and mouth disease virus antiviral activity | FMDV antiviral cell-based qHTS | Potency, µM (highest dose often 57.9 µM), usual class: inhibitors | actives 1.2% (n = 410,000) | AID 1159524; calls by dose curve; tested in HEK293T cells; also: read-out not given here; nearly all actives have a fitted effect of over 45% in size
HCV inhibitor – inhibitors of hepatitis C virus infection; Potency, µM (titrated, usually from 41.8 µM), actives largely listed as inhibitors; actives 3.4% (n = 340,000); Huh7.5.1 HCVcc-Cre infection, luciferase reporter, 44 h; AID 651820
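Seed cells (1,000/well) for 4 h; treat with compound and infect with HCVcc-Cre, moi about 0.5. Incubate 44 h, then detect luciferase activity.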
Hits are given with their value; 0 = inactive; ? = inconclusive; - = not tested or not shown. Rows were chosen to be rich in hits. Some 8.3% of all compounds tested hit in one or more screens of this group. Unless noted, calls follow the shape of the dose curve; as a rule, active = well fitted curve in the direction sought with a large enough effect; inconclusive = small, poorly fitted or top-dose-only effect, or another doubt; inactive = no such curve, though single readings can be large; an effect the other way counts as inactive or inconclusive.

SMILES	Giardia FBPA inh	Marburg entry inh	HCMV inh	Lassa entry inh	FMDV antiviral	HCV inhibitor
C=C1CC[C@@H]2[C@](C)(CO)[C@H](O)CC[C@@]2(C)[C@@H]1C/C=C1/C(=O)OCC1O (some centres undefined)	-	-	-77	-	?	0
Cc1cc(C)n(-c2ccc(C(=O)Nc3ccc(C)c(S(=O)(=O)N4CCOCC4)c3)cc2)n1	0	10µM	-83.5	?	14.1µM	?
CN1C2CC(OC(=O)[C@H](CO)c3ccccc3)CC1C1OC12 (some centres undefined)	-	0	-	0	-	-
Cc1ccc(NC(=O)c2sc3ccccc3c2Cl)nc1	0	?	0	5.8µM	-	0
O=C1C2C3C=CC(C3)C2C(=O)N1CNc1ccc(O)cc1 (centres undefined)	3.2µM	-	-	-	-	-
COc1cc(=O)n2c(c1C(=O)N(C)Cc1cscn1)CCN(Cc1c(C)[nH]c3ccccc13)CC2	-	-	-	-	0	-
O=c1c(-c2cccc(F)c2)nc2cncnc2n1C1CC1	0	-	-	-	0	-
Cc1ccc2nc(NC(=O)c3nc(SCc4ccccc4C)ncc3Cl)sc2c1	-	0	0	0	0	-
Cc1cccc(NC(=O)CCc2nc3sc4c(c3c(=O)[nH]2)CCCC4)c1	-	?	0	?	0	0
C/C(=N\Nc1nncc2ccccc12)c1ccc(C(C)(C)C)cc1	0	?	-	?	0	2.5µM
COc1cccc(NC(=O)CSc2ccc(-c3sc(C)nc3C)nn2)c1	0	?	0	?	32µM	32µM
CSCCC(NS(=O)(=O)c1ccc2c(c1)oc(=O)n2C)C(=O)Nc1ccc(Cl)cc1 (centres undefined)	-	0	0	0	0	-
O=C(/C(=N/N=C/c1ccc(O)c(O)c1O)c1ccccc1)c1ccccc1	?	?	0	8.9µM	0	?
O=CN/C=C/c1cc(F)cc(F)c1F	0	-	-	-	-	-
O=C1COc2ccc(C(=O)CSc3nc4ccccc4c(=O)n3-c3ccc(Cl)c(Cl)c3)cc2N1	0	?	-81	0	0	0
CCOc1ccc2c(c1)OC(c1ccc(C)cc1)(C(F)(F)F)NC2=O (centres undefined)	?	0	-83	?	0	0
Cc1ccccc1Nc1c(C)c(C)nc2ncnn12	0	?	?	0	?	11µM
COc1ccc(OC)c(CCNC(=O)C(C)n2c(C)c3cnn(-c4ccccc4)c(=O)c3c2C)c1 (centres undefined)	-	0	0	0	0	-
CCn1c(=O)n(-c2ccc(C)c(F)c2)c(=O)c2sc3ccccc3c21	-	0	0	0	0	-
COc1cc2ccc(=O)oc2c(OC)c1OC	0	-	-	-	0	-
CCOC(=O)CSc1nc2c(c(=O)[nH]c(=O)n2C)n1CCCc1ccccc1	0	0	0	0	0	0
COc1ccc(-n2c(=O)c(-c3ccc(Cl)cc3)nc3cnc(N4CCOCC4)nc32)cc1	0	-	-	-	0	-
Fc1ccc(CN2CCN(c3ncccn3)CC2)cc1	0	0	0	0	-	0
CC(=O)c1ccc(-c2cc(C3C4C=CCC(C)C4C(=O)N3Cc3ccccc3)ccc2F)cc1 (centres undefined)	0	-	-	-	-	-
COc1cc(/C=C(\C#N)c2nc3ccccc3s2)cc([N+](=O)[O-])c1O	0	?	-62	0	0	0
SMILES	Giardia FBPA inh	Marburg entry inh	HCMV inh	Lassa entry inh	FMDV antiviral	HCV inhibitor
COC(=O)C1=C(C)N(Cc2cccc(C(F)(F)F)c2)C(=NCc2ccc(C(F)(F)F)cc2)NC1c1cccc(F)c1 (centres undefined)	-	-	-98.9	-	-	-
Brc1ccc2[nH]c3c(c2c1)CCC3	0	?	-70	8.9µM	0	?
COc1ccc(-c2nc(CCl)cs2)cc1OC	0	0	0	0	0	11µM
COc1ccc(C2=Nn3c(nnc3-c3ccc(OC)cc3)SC2)cc1	0	?	-101	1.3µM	?	3.5µM
CCC(c1nnnn1C(C)(C)C)N1CCN(c2cc(Cl)ccc2C)CC1 (centres undefined)	0	10µM	0	12.6µM	0	0
COc1ccc(NC(=O)N2CC(=O)N3[C@H](CO)[C@@H](c4ccc(Br)cc4)[C@@H]3C2)cc1	-	-	0	-	-	-

High-throughput results (PubChem)
